Measurements as given in PubChem BioAssay (NCI).
About 79,000 compounds went through this panel and 15% of them were active in at least one assay; those are over-represented in the sample as a whole. Values without a mark were called inactive. The source made the active and inactive calls. Rule as the data show it: active = growth inhibition above about 70%; inactive = the rest.

Experiment: NCI Yeast Anticancer Drug Screen. Data for the wt2 strain (AID 169);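 also: 0% = growth of vehicle-treated yeast cultures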
Conditions: S. cerevisiae wt2 strain growth inhibition, active compounds read high
Experimental: Growth inhibition of yeast strains with defined genetic alterations is measured as a screen for potential anti-cancer activity. Selected strains with alterations in DNA damage repair or cell cycle control were exposed to compounds and growth inhibition was measured relative to vehicle treated controls. The strain used in this assay is wt2

Compound | growth inhibition (at 1.2 µM) [%] | growth inhibition (at 3.7 µM) [%] | growth inhibition (at 11.0 µM) [%] | growth inhibition (at 33.0 µM) | growth inhibition (at 100.0 µM)
CCO/C=C1\SC(=S)N(c2ccc(OCC)cc2)C1=O | -28 | -38 | -59 | -38% | 27%
CCCCCCNCCCNc1c2cc(OC)ccc2nc2cccc([N+](=O)[O-])c12 | 0 | 0 | 12 | 81% (active) | 98% (active)
CCCCCCC=C(C(=O)OCC)C(=O)OCC | -2 | -3 | -5 | -4% | 16%
CCC[CH2][Ge]([CH2]CCC)([CH2]CCC)[O]C(=O)C(O)c1ccccc1 (stereo not given) | -2 | -2 | 16 | 81% (active) | 99% (active)
CC1=NN(C(=O)CC(=O)NC(=O)/C=C\c2ccccc2)C(=O)C1N=Nc1ccc([N+](=O)[O-])cc1 (stereo not given) | 0 | 7 | 39 | 64% | 61%
O=C1/C(=C/c2ccc(Cl)c(Cl)c2)CNC/C1=C\c1ccc(Cl)c(Cl)c1 | 1 | 0 | -12 | 96% (active) | 97% (active)
O=C(Oc1ccc([N+](=O)[O-])cc1)c1ccc([N+](=O)[O-])cc1 | -7 | -5 | -8 | -8% | -5%
c1ccc2nc3c(nc2c1)sc1ccccc13 | -2 | 1 | 6 | 13% | 9%
